# Source: the supplement of paper PMC4466140
# Molecular target: SpBzz1-D2
# Assay: SPOT peptide array binding signal intensity (averaged, normalized) (arbitrary units (background-subtracted, floor 0; scale differs between SH3 domains)); higher = stronger binding of the SH3 domain to the peptide
# How it was run: (§1)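 Four yeast species supplied the SH3 domains, which were expressed as GST fusions in E. coli BL21(DE3) and purified on glutathione Sepharose. Incubation with cellulose membranes carrying synthetic 15-mer peptides, cysteines exchanged for serines, ran overnight at 4°C at 10 μg/ml in TBS-based blocking buffer. Binding signal is reported as normalized, background-subtracted spot intensity averaged over replicates, in arbitrary units not shared between domains.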
row,Binder,SPOT peptide array binding signal intensity
1,PLQSKIPMLPSRRTM,2
2,GATNNAPTLPKRKNP,0.25

# Molecular target: SpCyk3
# Assay: as above
# How it was run: as §1
row,Binder,SPOT peptide array binding signal intensity
1,PLQSKIPMLPSRRTM,16
2,GATNNAPTLPKRKNP,≤ 0

# Molecular target: SpHof1
# Assay: as above
# How it was run: as §1
row,Binder,SPOT peptide array binding signal intensity
1,PLQSKIPMLPSRRTM,61.2
2,GATNNAPTLPKRKNP,2.75

# Molecular target: SpHof1-2
# Assay: as above
# How it was run: as §1
row,Binder,SPOT peptide array binding signal intensity
1,PLQSKIPMLPSRRTM,76.2
2,GATNNAPTLPKRKNP,0.625

# Molecular target: SpHof1-3
# Assay: as above
# How it was run: as §1
row,Binder,SPOT peptide array binding signal intensity
1,PLQSKIPMLPSRRTM,108
2,GATNNAPTLPKRKNP,65.5

# Molecular target: SpHse1
# Assay: as above
# How it was run: as §1
row,Binder,SPOT peptide array binding signal intensity
1,PLQSKIPMLPSRRTM,272
2,GATNNAPTLPKRKNP,11

# Molecular target: SpLsb1
# Assay: as above
# How it was run: as §1
row,Binder,SPOT peptide array binding signal intensity
1,PLQSKIPMLPSRRTM,612
2,GATNNAPTLPKRKNP,118

# Molecular target: SpLsb4
# Assay: as above
# How it was run: as §1
row,Binder,SPOT peptide array binding signal intensity
1,PLQSKIPMLPSRRTM,5580
2,GATNNAPTLPKRKNP,6350

# Molecular target: SpMyo1
# Assay: as above
# How it was run: as §1
row,Binder,SPOT peptide array binding signal intensity
1,PLQSKIPMLPSRRTM,61.5
2,GATNNAPTLPKRKNP,≤ 0

# Molecular target: SpNbp2
# Assay: as above
# How it was run: as §1
row,Binder,SPOT peptide array binding signal intensity
1,PLQSKIPMLPSRRTM,118
2,GATNNAPTLPKRKNP,2

# Molecular target: SpPex13
# Assay: as above
# How it was run: as §1
row,Binder,SPOT peptide array binding signal intensity
1,PLQSKIPMLPSRRTM,224
2,GATNNAPTLPKRKNP,3.5

# Molecular target: SpRvs167
# Assay: as above
# How it was run: as §1
row,Binder,SPOT peptide array binding signal intensity
1,PLQSKIPMLPSRRTM,2200
2,GATNNAPTLPKRKNP,1270

# Molecular target: SpSla1-D1-D2
# Assay: as above
# How it was run: as §1
row,Binder,SPOT peptide array binding signal intensity
1,PLQSKIPMLPSRRTM,68
2,GATNNAPTLPKRKNP,7

# Molecular target: SpSla1-D3
# Assay: as above
# How it was run: as §1
row,Binder,SPOT peptide array binding signal intensity
1,PLQSKIPMLPSRRTM,173
2,GATNNAPTLPKRKNP,15

# Molecular target: AgAbp1
# Assay: as above
# How it was run: as §1
row,Binder,SPOT peptide array binding signal intensity
1,GATNNAPTLPKRKNP,94.5

# Molecular target: AgBbc1
# Assay: as above
# How it was run: as §1
row,Binder,SPOT peptide array binding signal intensity
1,GATNNAPTLPKRKNP,80.5

# Molecular target: AgBem1-D1
# Assay: as above
# How it was run: as §1
row,Binder,SPOT peptide array binding signal intensity
1,GATNNAPTLPKRKNP,15

# Molecular target: AgBzz1-D1
# Assay: as above
# How it was run: as §1
row,Binder,SPOT peptide array binding signal intensity
1,GATNNAPTLPKRKNP,60.2

# Molecular target: AgBzz1-D2
# Assay: as above
# How it was run: as §1
row,Binder,SPOT peptide array binding signal intensity
1,GATNNAPTLPKRKNP,21

# Molecular target: AgCyk3
# Assay: as above
# How it was run: as §1
row,Binder,SPOT peptide array binding signal intensity
1,GATNNAPTLPKRKNP,≤ 0

# Molecular target: AgFus1
# Assay: as above
# How it was run: as §1
row,Binder,SPOT peptide array binding signal intensity
1,GATNNAPTLPKRKNP,15.5

# Molecular target: AgHof1
# Assay: as above
# How it was run: as §1
row,Binder,SPOT peptide array binding signal intensity
1,GATNNAPTLPKRKNP,32.9

# Molecular target: AgHse1
# Assay: as above
# How it was run: as §1
row,Binder,SPOT peptide array binding signal intensity
1,GATNNAPTLPKRKNP,≤ 0

# Molecular target: AgLsb1
# Assay: as above
# How it was run: as §1
row,Binder,SPOT peptide array binding signal intensity
1,GATNNAPTLPKRKNP,11.4

# Molecular target: AgLsb4
# Assay: as above
# How it was run: as §1
row,Binder,SPOT peptide array binding signal intensity
1,GATNNAPTLPKRKNP,2730

# Molecular target: AgMyo5
# Assay: as above
# How it was run: as §1
row,Binder,SPOT peptide array binding signal intensity
1,GATNNAPTLPKRKNP,≤ 0

# Molecular target: AgNbp2
# Assay: as above
# How it was run: as §1
row,Binder,SPOT peptide array binding signal intensity
1,GATNNAPTLPKRKNP,7.25

# Molecular target: AgRvs167
# Assay: as above
# How it was run: as §1
row,Binder,SPOT peptide array binding signal intensity
1,GATNNAPTLPKRKNP,47.3

# Molecular target: AgSho1
# Assay: as above
# How it was run: as §1
row,Binder,SPOT peptide array binding signal intensity
1,GATNNAPTLPKRKNP,3.75

# Molecular target: AgSla1-D1-D2
# Assay: as above
# How it was run: as §1
row,Binder,SPOT peptide array binding signal intensity
1,GATNNAPTLPKRKNP,7

# Molecular target: AgSla1-D3
# Assay: as above
# How it was run: as §1
row,Binder,SPOT peptide array binding signal intensity
1,GATNNAPTLPKRKNP,0.75

# Molecular target: CaAbp1-D1
# Assay: as above
# How it was run: as §1
row,Binder,SPOT peptide array binding signal intensity
1,GATNNAPTLPKRKNP,131

# Molecular target: CaAbp1-D2
# Assay: as above
# How it was run: as §1
row,Binder,SPOT peptide array binding signal intensity
1,GATNNAPTLPKRKNP,155

# Molecular target: CaBbc1
# Assay: as above
# How it was run: as §1
row,Binder,SPOT peptide array binding signal intensity
1,GATNNAPTLPKRKNP,532

# Molecular target: CaBem1-D1
# Assay: as above
# How it was run: as §1
row,Binder,SPOT peptide array binding signal intensity
1,GATNNAPTLPKRKNP,6

# Molecular target: CaBzz1-D1
# Assay: as above
# How it was run: as §1
row,Binder,SPOT peptide array binding signal intensity
1,GATNNAPTLPKRKNP,232

# Molecular target: CaBzz1-D2
# Assay: as above
# How it was run: as §1
row,Binder,SPOT peptide array binding signal intensity
1,GATNNAPTLPKRKNP,≤ 0

# Molecular target: CaCyk3
# Assay: as above
# How it was run: as §1
row,Binder,SPOT peptide array binding signal intensity
1,GATNNAPTLPKRKNP,2.75

# Molecular target: CaFus1
# Assay: as above
# How it was run: as §1
row,Binder,SPOT peptide array binding signal intensity
1,GATNNAPTLPKRKNP,≤ 0

# Molecular target: CaHof1
# Assay: as above
# How it was run: as §1
row,Binder,SPOT peptide array binding signal intensity
1,GATNNAPTLPKRKNP,1.25

# Molecular target: CaHse1
# Assay: as above
# How it was run: as §1
row,Binder,SPOT peptide array binding signal intensity
1,GATNNAPTLPKRKNP,2.25

# Molecular target: CaLsb1
# Assay: as above
# How it was run: as §1
row,Binder,SPOT peptide array binding signal intensity
1,GATNNAPTLPKRKNP,0.5

# Molecular target: CaLsb4
# Assay: as above
# How it was run: as §1
row,Binder,SPOT peptide array binding signal intensity
1,GATNNAPTLPKRKNP,4150

# Molecular target: CaMyo5
# Assay: as above
# How it was run: as §1
row,Binder,SPOT peptide array binding signal intensity
1,GATNNAPTLPKRKNP,3

# Molecular target: CaNbp2
# Assay: as above
# How it was run: as §1
row,Binder,SPOT peptide array binding signal intensity
1,GATNNAPTLPKRKNP,≤ 0

# Molecular target: CaRvs167
# Assay: as above
# How it was run: as §1
row,Binder,SPOT peptide array binding signal intensity
1,GATNNAPTLPKRKNP,125

# Molecular target: CaRvs167-3
# Assay: as above
# How it was run: as §1
row,Binder,SPOT peptide array binding signal intensity
1,GATNNAPTLPKRKNP,3.25

# Molecular target: CaSho1
# Assay: as above
# How it was run: as §1
row,Binder,SPOT peptide array binding signal intensity
1,GATNNAPTLPKRKNP,≤ 0

# Molecular target: CaSla1-D1-D2
# Assay: as above
# How it was run: as §1
row,Binder,SPOT peptide array binding signal intensity
1,GATNNAPTLPKRKNP,47

# Molecular target: CaSla1-D3
# Assay: as above
# How it was run: as §1
row,Binder,SPOT peptide array binding signal intensity
1,GATNNAPTLPKRKNP,≤ 0

# Molecular target: ScAbp1
# Assay: as above
# How it was run: as §1
row,Binder,SPOT peptide array binding signal intensity
1,GATNNAPTLPKRKNP,120

# Molecular target: ScBbc1
# Assay: as above
# How it was run: as §1
row,Binder,SPOT peptide array binding signal intensity
1,GATNNAPTLPKRKNP,7.12

# Molecular target: ScBem1-D1
# Assay: as above
# How it was run: as §1
row,Binder,SPOT peptide array binding signal intensity
1,GATNNAPTLPKRKNP,≤ 0

# Molecular target: ScBzz1-D1
# Assay: as above
# How it was run: as §1
row,Binder,SPOT peptide array binding signal intensity
1,GATNNAPTLPKRKNP,10.5

# Molecular target: ScBzz1-D2
# Assay: as above
# How it was run: as §1
row,Binder,SPOT peptide array binding signal intensity
1,GATNNAPTLPKRKNP,12.5

# Molecular target: ScCyk3
# Assay: as above
# How it was run: as §1
row,Binder,SPOT peptide array binding signal intensity
1,GATNNAPTLPKRKNP,≤ 0

# Molecular target: ScFus1
# Assay: as above
# How it was run: as §1
row,Binder,SPOT peptide array binding signal intensity
1,GATNNAPTLPKRKNP,6.5

# Molecular target: ScHof1
# Assay: as above
# How it was run: as §1
row,Binder,SPOT peptide array binding signal intensity
1,GATNNAPTLPKRKNP,0.25

# Molecular target: ScHse1
# Assay: as above
# How it was run: as §1
row,Binder,SPOT peptide array binding signal intensity
1,GATNNAPTLPKRKNP,27.2

# Molecular target: ScLsb1
# Assay: as above
# How it was run: as §1
row,Binder,SPOT peptide array binding signal intensity
1,GATNNAPTLPKRKNP,242

# Molecular target: ScLsb2
# Assay: as above
# How it was run: as §1
row,Binder,SPOT peptide array binding signal intensity
1,GATNNAPTLPKRKNP,3.5

# Molecular target: ScLsb3
# Assay: as above
# How it was run: as §1
row,Binder,SPOT peptide array binding signal intensity
1,GATNNAPTLPKRKNP,4610

# Molecular target: ScLsb4
# Assay: as above
# How it was run: as §1
row,Binder,SPOT peptide array binding signal intensity
1,GATNNAPTLPKRKNP,2740

# Molecular target: ScMyo3
# Assay: as above
# How it was run: as §1
row,Binder,SPOT peptide array binding signal intensity
1,GATNNAPTLPKRKNP,≤ 0

# Molecular target: ScMyo5
# Assay: as above
# How it was run: as §1
row,Binder,SPOT peptide array binding signal intensity
1,GATNNAPTLPKRKNP,≤ 0

# Molecular target: ScNbp2
# Assay: as above
# How it was run: as §1
row,Binder,SPOT peptide array binding signal intensity
1,GATNNAPTLPKRKNP,4.5

# Molecular target: ScPex13
# Assay: as above
# How it was run: as §1
row,Binder,SPOT peptide array binding signal intensity
1,GATNNAPTLPKRKNP,182

# Molecular target: ScRvs167
# Assay: as above
# How it was run: as §1
row,Binder,SPOT peptide array binding signal intensity
1,GATNNAPTLPKRKNP,960

# Molecular target: ScSho1
# Assay: as above
# How it was run: as §1
row,Binder,SPOT peptide array binding signal intensity
1,GATNNAPTLPKRKNP,≤ 0

# Molecular target: ScSla1-D1-D2
# Assay: as above
# How it was run: as §1
row,Binder,SPOT peptide array binding signal intensity
1,GATNNAPTLPKRKNP,20.8

# Molecular target: ScSla1-D3
# Assay: as above
# How it was run: as §1
row,Binder,SPOT peptide array binding signal intensity
1,GATNNAPTLPKRKNP,≤ 0

# Molecular target: SpAbp1-D1
# Assay: as above
# How it was run: as §1
row,Binder,SPOT peptide array binding signal intensity
1,GATNNAPTLPKRKNP,102

# Molecular target: SpBbc1
# Assay: as above
# How it was run: as §1
row,Binder,SPOT peptide array binding signal intensity
1,GATNNAPTLPKRKNP,1

# Molecular target: SpBzz1-D1
# Assay: as above
# How it was run: as §1
row,Binder,SPOT peptide array binding signal intensity
1,GATNNAPTLPKRKNP,286
